Laboratory results: PubChem BioAssay (NCATS)
Records with an inconclusive call do not appear. The source made the active and inactive calls. The call rests on the fitted dose curve; in most records, active means well fitted inhibition curve with a large enough effect; inconclusive means small, poorly fitted or top-dose-only effect; inactive means flat fitted curve, though single readings scatter.

Assays:
Assay in all cases: Cytotoxic Profiling of Annotated Libraries Using Quantitative High-Throughput Screening (AID 1296008); further: nearly all actives have a fitted effect of over 60% in size
Conditions in all cases: Five cell lines viability, CellTiter-Glo ATP luminescence, 48-72 h; max response: hits give low values
HEK293 = test system: HEK293
Method in brief: (§1)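 Compounds were pin-transferred onto cells and incubated 48 or 72 hr at 37 degree Celsius, 95% humidity. CellTiter-Glo was added, plates sat 10 min at room temperature, then ATP-coupled luminescence was imaged as the viability read-out.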

HaCat = test system: HaCat
Method in brief: as §1

KB-3-1 = test system: KB-3-1
Method in brief: as §1

NIH3T3 = test system: NIH3T3
Method in brief: as §1

Measured: max response
On the % scale 0 is the no-effect control and ±100 the full control effect.

COc1c2c(c(C)c3c1C(=O)OC3)OC1(C)CC(O)C34OC(OC)(OC3(C)C)C(O)CC4(C)C1C2 (stereo not given)
inactive: HEK293 -9.65% | HaCat -21.2% | KB-3-1 | NIH3T3 -1.37%

C[C@H](CCC(=O)O)[C@H]1CC[C@H]2[C@@H]3C[C@H](O)[C@@H]4C[C@H](O)CC[C@]4(C)[C@H]3CC[C@]12C
inactive: HEK293 0.0594% | HaCat | KB-3-1 | NIH3T3

CC(C)C(N)C(=O)OCCOCn1cnc2c(=O)[nH]c(N)nc21 (stereo not given)
inactive: HEK293 1.16% | HaCat -13.5% | KB-3-1 -4.91% | NIH3T3 1.39%

COc1ccc(/C=C/C(=O)O[C@@H]2[C@@H](O)[C@@H](O)[C@H](O[C@@H]3C=C(CO)[C@H]4[C@H](O[C@@H]5O[C@H](CO)[C@@H](O)[C@H](O)[C@H]5O)OC=C[C@H]43)O[C@H]2C)cc1O
inactive: HEK293 -69.5% | HaCat -15% | KB-3-1 -14.4% | NIH3T3 -43%

C[C@@H](O)[C@H](NC(=O)c1ccc(C#Cc2ccc(CN3CCOCC3)cc2)cc1)C(=O)NO
inactive: HEK293 -16.7% | HaCat -21.7% | KB-3-1 | NIH3T3 3.18%
